Source: PubChem BioAssay AID463193 (University of Pittsburgh Molecular Library Screening Center, 2010)
The campaign covered roughly 190,000 compounds. About 1,900 (1%) were called active.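 Rule for the calls: active = percentage of spot-positive cells more than 3 SD above its plate mean, without a fluorescence outlier flag or 80% toxicity; inconclusive = no clear call, values can overlap the other calls; inactive = the rest.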 Many of the other results were omitted from the sample, so actives are more common in it than they were.

Assay: autophagy modulators in MEF cells, primary screen, imaging, high-content, MEF GFP-LC3 (AID 463193);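 for % cells with GFP-LC3 spots: spot-positive cell cutoff set from DMSO-treated cells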;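 for toxicity: cell loss after 18 h compound exposure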
Conditions: MEF GFP-LC3 puncta imaging, at 10 µM; % cells with GFP-LC3 spots: stronger effect = higher value; toxicity: measured here: cell loss, nuclei count

Structure (SMILES)	% cells with GFP-LC3 spots	toxicity
CN(C)C(=O)c1nc2ccc(Cl)cn2c1CN1CCN(c2ncccn2)CC1	2.1% (inactive)	-12.9%
Cc1nn(CC(=O)Nc2ccc(N(C)C)cc2)c(C)c1[N+](=O)[O-]	8.73% (inactive)	-12.8%
Cc1ncoc1C(=O)NCCC(c1ccccc1)c1ccccc1	18% (inactive)	11.5%
O=c1c2ccccc2nc(CSc2nnnn2-c2ccccc2)n1-c1ccccc1	39.8% (active)	-13.7%
Oc1ccc(-c2csc(Nc3cccnc3)n2)cc1	7.75% (inactive)	-0.924%
N#C/C(=C\c1ccccc1C(F)(F)F)C(=O)Nc1ccccc1F	17.6% (inactive)	-10.6%
O=C(CCn1c(=O)[nH]c2ccccc2c1=O)NCCCN1CCN(c2cccc(Cl)c2)CC1	7.4% (inactive)	9.47%
Cn1c(SCC(=O)N2CCCc3ccccc32)nc2ccccc2c1=O	11.1% (active)	28.2%
COC(=O)[C@@H]1CC[C@H](C)[C@@H](c2ccc(C)cc2)N1C(=O)c1ccc(/C=N/O[C@H](C)c2cn([C@@H]3COC[C@H]3O)nn2)cc1	9.78% (inactive)	5.86%
CCCCc1ccc(NC(=S)N2CCCC(CO)C2)cc1 (stereo not given)	11.5% (inactive)	11.5%
COc1cccc2cc(S(=O)(=O)c3ccc(C)cc3)/c(=N/NS(=O)(=O)c3ccc(C)cc3)oc12	5.62% (inactive)	3.69%
O=C(Nc1cccc([N+](=O)[O-])c1)Nc1ccc(Cl)cn1	1.56% (inactive)	15.9%
O=C(OCC1O[C@@H](OC(=O)c2cc(O)c(O)c(O)c2)[C@@H](OC(=O)c2cc(O)c(O)c(O)c2)[C@@H](OC(=O)c2cc(O)c(O)c(O)c2)[C@@H]1OC(=O)c1cc(O)c(O)c(O)c1)c1cc(O)c(O)c(O)c1 (stereo not given in full)	0.427% (inactive)	-40.5%
O=C(NCCOc1ccccc1F)Nc1ccc(Br)cc1	8.91% (inactive)	10.2%
Cc1ccc(N=Cc2c(O)n(-c3nccs3)c(=O)c3ccccc23)c(C)c1	60% (active)	-7.63%
Cc1ccc2nc(SCc3nnc(-c4ccccc4[N+](=O)[O-])o3)c(C#N)cc2c1	85.6% (active)	21.6%
Cc1cc(C(=O)N/N=C/c2ccc(O)c([N+](=O)[O-])c2)c(C)n1-c1ccc(F)cc1	6.11% (inactive)	2.16%
O=c1nc2s/c(=C\c3ccco3)c(=O)n2nc1Cc1ccccc1	1.32% (inactive)	-3.5%
Cc1nn(CC(=O)Nc2ccc(C#N)cc2)c(C)c1[N+](=O)[O-]	2.1% (inactive)	9.5%
COc1ccc(Oc2coc3cc(OC(=O)c4cncc(Br)c4)ccc3c2=O)cc1	25.7% (active)	-11.8%
CCc1nnc(NS(=O)(=O)c2ccc(NC(=S)NC(=O)/C=C/c3cccs3)cc2)s1	5.75% (active)	7.01%
COC(=O)C1=C(NC(=O)C(C)(C)C)CCS1	5.79% (inactive)	-3.16%
CSc1nc(N)c(C#N)c(-c2ccccc2Cl)c1C#N	1.32% (inactive)	7.01%
CNS(=O)(=O)c1ccc(NC(=O)C2CC(=O)N(c3ccc(Cl)cc3)C2)cc1 (stereo not given)	8.63% (inactive)	-13.2%
S=C(NCc1cccnc1)Nc1ccc(Cl)cc1Cl	1.61% (inactive)	10%

Structure (SMILES)	% cells with GFP-LC3 spots	toxicity
C=CCN1C(=O)C(Cc2ccc(OCC)cc2)SC1=Nc1ccc(C(=O)O)cc1 (stereo not given)	9.61% (inactive)	-5.34%
O=C1/C(=C\c2cccnc2)CN(Cc2ccccc2)C/C1=C\c1cccnc1	52.1% (active)	-17.6%
O=C(c1cccc([N+](=O)[O-])c1)N1CCN(C(=O)c2ccco2)CC1	0.295% (inactive)	7.8%
Cc1ccc(NC(=O)c2oc(=O)c3ccccc3c2-c2ccccc2)c(C)c1	6.34% (inactive)	-1.17%
Cc1cc(C)c2c(n1)nn1c(N3CCOCC3)cc(C)nc21	8.07% (inactive)	5.9%
O=C(O)CC(Cc1ccccc1)C(=O)Nc1ccc([N+](=O)[O-])cc1 (stereo not given)	1.42% (inactive)	-2.46%
COc1ccc(C2CC(c3ccc(C)cc3)Nc3nc(N)nn32)cc1 (stereo not given)	17.9% (inactive)	-20.4%
CCc1nc2ccccc2c(C(=O)NCc2ccc(OC)cc2)c1C	2.64% (inactive)	-18.8%
CC/C(=N/Nc1ccccc1)c1cnnc(SC)n1	1.72% (inactive)	-12.6%
O=C(O)CSCC(=O)Nc1cccc(C(F)(F)F)c1	6.64% (inactive)	0%
CCCCN1C(=O)/C(=C2/C=CC=CN2C)SC1=S	2.78% (inactive)	-16.3%
CCCOc1ccc(N/C=C/C(=O)C(C)(C)C)cc1	0.722% (inactive)	-6.8%
Cc1ccc(S(=O)(=O)NCCN2CCOCC2)cc1C	1.8% (inactive)	15.4%
O=C(Nc1cccc(F)c1)c1ccc(S(=O)(=O)N2CCCC2)cc1	2.96% (inactive)	-0.834%
CCn1c(=O)cc(OCC(=O)NCCCN2CCN(c3cccc(Cl)c3)CC2)c2ccccc21	14.4% (active)	23.1%
CCOC(=O)NNC(=O)c1ccc(Cl)cc1	2.34% (inactive)	8.61%
CCCCN(CC)C(=O)c1ccccc1Oc1ccccc1	7.48% (inactive)	-0.889%
CCN(CC)S(=O)(=O)c1ccc(Cl)c(C(=O)NC(C)C(c2cccs2)N2CCCC2)c1 (stereo not given)	1.61% (inactive)	7.32%
O=C(c1ccc(-n2cnnn2)cc1)N1CCN(C(c2ccccc2)c2ccccc2)CC1	1.42% (inactive)	13.6%
Cc1ccc(-c2nnc(-c3ccc(NC(=O)c4cccs4)cc3)o2)cc1	9.58% (inactive)	-19.8%
CCCOc1ccc(NC(=O)C2OC3OC(C)(C)OC3C3OC(C)(C)OC23)cc1 (stereo not given)	19.1% (active)	-25.3%
CCN1CCN(CCNC(=O)c2ccc(/C=C3/Sc4ccccc4N(Cc4cccc(C)c4)C3=O)cc2)CC1	34.4% (inactive)	30.3%
C/C(=N\NC(=O)c1ccc(NS(=O)(=O)c2cccs2)cc1)c1ccc2ccccc2c1	20.7% (inactive)	-14.3%
COc1ccc(NC(=O)CN(C)CC(=O)Nc2cccc(C(F)(F)F)c2)cc1	2.37% (inactive)	1.34%
CCCN(CCC)C(=S)Nc1cc(C(=O)OC)ccc1C(=O)OC	12.3% (inactive)	-2.2%
